Results published in the supplement of paper PMC10849652.
The full data set covers some 7,900 targets. This sample favours those with a hit. About 0.6% of all pairs of compound and target were hits. Values without a mark were called inactive.

How the values were obtained:
Experiment in all cases: log2 fold change, soluble protein after heating vs DMSO (PISA); higher = thermal stabilisation; K562 cells, 10 uM, 30 min; active = over 0.2 and 3.5 SD of the protein, either way, in both replicates (recomputed)
IRAK-1-4 Inhibitor I = compound: C1COCCN1CCN2C3=CC=CC=C3N=C2NC(=O)C4=CC(=CC=C4)[N+](=O)[O-] [IRAK-1-4 Inhibitor I]
In short: (§1)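 K562 cells (2×10^6 cells/mL) were treated with 10 μM compound for 30 min, and aliquots were heated for 3 min over 48°C-58°C. Pooled aliquots were extracted in PBS with 0.5% NP-40 at 4°C, and the supernatant after 21,000xg for 90 min was measured by TMTpro 16plex LC-MS/MS with channel sums equalised. Reported thermal stability, relative to control samples and from duplicates, is a log2 fold change.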

ibrutinib = compound: C=CC(=O)N1CCC[C@@H](n2nc(-c3ccc(Oc4ccccc4)cc3)c3c(N)ncnc32)C1 [ibrutinib]
In short: as §1

[1] = compound: CC(=O)c1cnc2ccc(-c3cc(Cl)c(O)c(Cl)c3)nc2c1N[C@H]1CC[C@H](CN(C)C)CC1
In short: as §1

ralimetinib = compound: CC(C)(C)Cn1c(N)nc2ccc(-c3[nH]c(C(C)(C)C)nc3-c3ccc(F)cc3)nc21 [ralimetinib]
In short: as §1

[2] = compound: CC(C)(O)CC(=O)NCCn1ccc2ncnc(Nc3ccc(Oc4cccc(C(F)(F)F)c4)c(Cl)c3)c21
In short: as §1

[3] = compound: CC(C)C1=C2N=C(C=C(N2N=C1)NCC3=CC=CC=C3)NCCCCCCN
In short: as §1

[4] = compound: CC(C)C[C@@H](C=O)NC(=O)[C@H](CC(C)C)NC(=O)[C@H](CC(C)C)NC(=O)OCc1ccccc1
In short: as §1

pinometostat = compound: CC(C)N(C[C@H]1O[C@@H](n2cnc3c(N)ncnc32)[C@H](O)[C@@H]1O)[C@H]1C[C@@H](CCc2nc3cc(C(C)(C)C)ccc3[nH]2)C1 [pinometostat]
In short: as §1

[5] = compound: CC1=C(C(CC(=O)N1)C2=CC=C(C=C2)C(F)(F)F)C(=O)NC3=C(C=C4C(=C3)C=NN4)F
In short: as §1

[6] = compound: CC1=C(C2=C(C=C1)C(=O)C3=CC=CC=C3N2CCCN)C
In short: as §1

UniProt Q9BZD2, sequence (Q9BZD2 whole entry, looked up): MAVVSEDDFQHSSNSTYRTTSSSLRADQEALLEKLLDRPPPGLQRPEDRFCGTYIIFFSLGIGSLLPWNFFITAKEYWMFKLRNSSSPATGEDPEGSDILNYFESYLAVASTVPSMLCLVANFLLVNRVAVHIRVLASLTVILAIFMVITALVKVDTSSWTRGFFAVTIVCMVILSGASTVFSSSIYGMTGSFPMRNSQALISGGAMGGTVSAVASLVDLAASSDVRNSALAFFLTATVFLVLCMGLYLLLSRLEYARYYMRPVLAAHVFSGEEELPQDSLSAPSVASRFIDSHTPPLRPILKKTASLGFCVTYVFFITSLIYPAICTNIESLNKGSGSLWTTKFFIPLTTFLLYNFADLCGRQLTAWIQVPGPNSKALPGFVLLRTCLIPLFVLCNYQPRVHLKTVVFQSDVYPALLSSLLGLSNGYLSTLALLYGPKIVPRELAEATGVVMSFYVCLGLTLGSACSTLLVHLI
UniProt P51571, sequence (P51571 whole entry, looked up): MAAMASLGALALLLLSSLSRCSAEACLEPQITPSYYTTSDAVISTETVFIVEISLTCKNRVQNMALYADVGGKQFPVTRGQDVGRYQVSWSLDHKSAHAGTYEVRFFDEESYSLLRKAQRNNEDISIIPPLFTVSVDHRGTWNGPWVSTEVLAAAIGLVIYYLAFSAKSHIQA
UniProt Q9UNH7, sequence (Q9UNH7 whole entry, looked up): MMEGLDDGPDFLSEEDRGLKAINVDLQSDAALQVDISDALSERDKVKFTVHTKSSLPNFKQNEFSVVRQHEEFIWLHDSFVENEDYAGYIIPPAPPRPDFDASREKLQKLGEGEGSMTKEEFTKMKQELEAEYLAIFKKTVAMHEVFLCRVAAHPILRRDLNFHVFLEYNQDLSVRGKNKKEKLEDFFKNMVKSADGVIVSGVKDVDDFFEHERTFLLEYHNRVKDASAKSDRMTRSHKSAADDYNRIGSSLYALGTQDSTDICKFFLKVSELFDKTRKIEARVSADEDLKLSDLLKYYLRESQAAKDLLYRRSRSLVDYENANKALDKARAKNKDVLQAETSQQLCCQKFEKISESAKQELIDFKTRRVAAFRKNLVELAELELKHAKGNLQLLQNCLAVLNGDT
UniProt O15400, sequence (O15400 whole entry, looked up): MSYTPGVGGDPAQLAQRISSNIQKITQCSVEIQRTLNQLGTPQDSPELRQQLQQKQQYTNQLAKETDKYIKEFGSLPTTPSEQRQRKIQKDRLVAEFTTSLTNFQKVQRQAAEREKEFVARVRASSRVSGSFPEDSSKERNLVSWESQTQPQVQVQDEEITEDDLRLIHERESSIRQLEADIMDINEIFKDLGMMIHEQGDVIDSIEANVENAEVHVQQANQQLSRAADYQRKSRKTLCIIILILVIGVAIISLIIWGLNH
UniProt Q9H2K8, sequence (Q9H2K8 whole entry, looked up): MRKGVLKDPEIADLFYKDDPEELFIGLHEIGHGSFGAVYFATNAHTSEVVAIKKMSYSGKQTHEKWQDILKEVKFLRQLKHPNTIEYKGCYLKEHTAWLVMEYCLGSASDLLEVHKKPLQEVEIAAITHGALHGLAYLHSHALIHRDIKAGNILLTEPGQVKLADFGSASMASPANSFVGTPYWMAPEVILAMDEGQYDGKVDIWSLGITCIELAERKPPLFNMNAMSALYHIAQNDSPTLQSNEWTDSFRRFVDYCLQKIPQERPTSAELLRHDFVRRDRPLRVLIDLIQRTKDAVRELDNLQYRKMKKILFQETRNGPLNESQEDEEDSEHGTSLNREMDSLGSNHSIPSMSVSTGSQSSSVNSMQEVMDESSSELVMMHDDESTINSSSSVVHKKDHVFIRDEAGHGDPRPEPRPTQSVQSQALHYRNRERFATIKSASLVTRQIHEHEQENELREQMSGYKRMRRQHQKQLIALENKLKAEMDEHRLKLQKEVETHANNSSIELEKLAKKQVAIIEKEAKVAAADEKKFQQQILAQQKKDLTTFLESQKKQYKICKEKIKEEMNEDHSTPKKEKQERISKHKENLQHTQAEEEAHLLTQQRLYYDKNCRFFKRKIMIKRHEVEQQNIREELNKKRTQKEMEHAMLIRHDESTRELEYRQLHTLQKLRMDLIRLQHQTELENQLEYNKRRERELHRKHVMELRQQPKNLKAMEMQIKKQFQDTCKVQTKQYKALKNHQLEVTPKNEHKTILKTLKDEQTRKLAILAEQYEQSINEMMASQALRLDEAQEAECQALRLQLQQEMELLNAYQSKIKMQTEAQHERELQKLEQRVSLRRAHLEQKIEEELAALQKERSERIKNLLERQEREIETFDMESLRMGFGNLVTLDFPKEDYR
UniProt Q4KMP7, sequence (Q4KMP7 whole entry, looked up): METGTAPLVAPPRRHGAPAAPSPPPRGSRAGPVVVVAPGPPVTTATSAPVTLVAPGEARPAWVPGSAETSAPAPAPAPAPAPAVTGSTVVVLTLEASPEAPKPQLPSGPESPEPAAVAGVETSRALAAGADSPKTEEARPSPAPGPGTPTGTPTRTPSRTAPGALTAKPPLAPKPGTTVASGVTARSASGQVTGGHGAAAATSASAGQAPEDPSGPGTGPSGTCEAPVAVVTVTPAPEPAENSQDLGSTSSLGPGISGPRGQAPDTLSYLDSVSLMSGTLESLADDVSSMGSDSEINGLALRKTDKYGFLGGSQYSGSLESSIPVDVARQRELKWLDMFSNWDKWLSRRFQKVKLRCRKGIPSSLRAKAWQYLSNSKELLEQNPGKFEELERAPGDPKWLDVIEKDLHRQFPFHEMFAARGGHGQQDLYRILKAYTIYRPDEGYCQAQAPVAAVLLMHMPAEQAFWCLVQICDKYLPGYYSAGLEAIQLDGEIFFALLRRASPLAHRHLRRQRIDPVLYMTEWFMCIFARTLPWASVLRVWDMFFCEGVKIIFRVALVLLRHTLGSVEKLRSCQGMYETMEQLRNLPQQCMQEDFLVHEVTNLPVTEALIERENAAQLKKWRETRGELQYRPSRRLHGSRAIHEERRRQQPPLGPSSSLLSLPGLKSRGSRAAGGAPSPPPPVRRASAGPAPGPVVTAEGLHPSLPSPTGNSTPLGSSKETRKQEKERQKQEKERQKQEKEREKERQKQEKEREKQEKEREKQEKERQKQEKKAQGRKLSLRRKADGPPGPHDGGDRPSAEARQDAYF
UniProt Q9Y4R8, sequence (Q9Y4R8 whole entry, looked up): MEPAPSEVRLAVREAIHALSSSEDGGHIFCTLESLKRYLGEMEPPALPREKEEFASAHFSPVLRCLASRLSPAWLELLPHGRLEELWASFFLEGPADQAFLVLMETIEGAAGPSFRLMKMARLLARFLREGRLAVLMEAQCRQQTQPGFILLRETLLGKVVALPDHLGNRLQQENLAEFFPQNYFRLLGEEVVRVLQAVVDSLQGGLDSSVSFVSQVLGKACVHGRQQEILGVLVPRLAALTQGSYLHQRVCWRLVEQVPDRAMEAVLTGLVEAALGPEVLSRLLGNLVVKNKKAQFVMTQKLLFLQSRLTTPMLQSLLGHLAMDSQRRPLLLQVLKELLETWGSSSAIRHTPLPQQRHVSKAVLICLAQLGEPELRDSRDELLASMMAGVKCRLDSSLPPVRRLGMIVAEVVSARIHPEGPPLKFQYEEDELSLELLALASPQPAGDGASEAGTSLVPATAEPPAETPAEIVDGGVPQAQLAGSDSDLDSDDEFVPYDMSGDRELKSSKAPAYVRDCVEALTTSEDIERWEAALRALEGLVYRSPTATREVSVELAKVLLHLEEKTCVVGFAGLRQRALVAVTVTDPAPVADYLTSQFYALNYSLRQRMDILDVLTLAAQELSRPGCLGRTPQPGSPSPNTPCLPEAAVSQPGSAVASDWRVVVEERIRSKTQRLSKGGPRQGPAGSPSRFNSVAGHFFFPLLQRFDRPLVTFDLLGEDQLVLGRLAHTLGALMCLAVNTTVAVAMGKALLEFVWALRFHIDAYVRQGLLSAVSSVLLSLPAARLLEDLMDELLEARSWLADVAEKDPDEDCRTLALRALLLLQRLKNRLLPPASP
UniProt P63165, sequence (P63165 whole entry, looked up): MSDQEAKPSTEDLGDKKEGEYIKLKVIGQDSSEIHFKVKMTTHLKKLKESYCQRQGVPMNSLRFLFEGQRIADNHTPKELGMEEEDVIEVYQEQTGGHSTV
UniProt Q9H5Q4, sequence (Q9H5Q4 whole entry, looked up): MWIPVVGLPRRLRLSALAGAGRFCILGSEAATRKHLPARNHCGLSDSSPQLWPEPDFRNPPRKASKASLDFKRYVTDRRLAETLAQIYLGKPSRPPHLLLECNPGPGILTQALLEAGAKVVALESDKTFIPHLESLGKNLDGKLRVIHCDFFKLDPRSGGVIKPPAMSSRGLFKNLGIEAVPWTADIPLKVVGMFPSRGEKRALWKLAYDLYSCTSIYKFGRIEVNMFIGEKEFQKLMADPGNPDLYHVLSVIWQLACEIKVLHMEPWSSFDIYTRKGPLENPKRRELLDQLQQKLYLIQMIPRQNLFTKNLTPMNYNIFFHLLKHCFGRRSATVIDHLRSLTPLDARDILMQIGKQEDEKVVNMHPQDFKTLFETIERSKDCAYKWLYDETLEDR
UniProt Q16842, sequence (Q16842 whole entry, looked up): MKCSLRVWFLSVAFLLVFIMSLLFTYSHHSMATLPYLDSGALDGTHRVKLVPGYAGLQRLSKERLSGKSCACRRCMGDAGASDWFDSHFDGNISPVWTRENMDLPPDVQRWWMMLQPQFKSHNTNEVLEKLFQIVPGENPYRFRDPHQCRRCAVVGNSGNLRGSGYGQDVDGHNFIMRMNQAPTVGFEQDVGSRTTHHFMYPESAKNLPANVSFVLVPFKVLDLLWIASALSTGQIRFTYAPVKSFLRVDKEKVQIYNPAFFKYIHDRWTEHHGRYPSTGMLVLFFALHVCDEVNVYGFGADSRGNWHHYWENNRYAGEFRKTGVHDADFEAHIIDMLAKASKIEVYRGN
UniProt Q16629, sequence (Q16629 whole entry, looked up): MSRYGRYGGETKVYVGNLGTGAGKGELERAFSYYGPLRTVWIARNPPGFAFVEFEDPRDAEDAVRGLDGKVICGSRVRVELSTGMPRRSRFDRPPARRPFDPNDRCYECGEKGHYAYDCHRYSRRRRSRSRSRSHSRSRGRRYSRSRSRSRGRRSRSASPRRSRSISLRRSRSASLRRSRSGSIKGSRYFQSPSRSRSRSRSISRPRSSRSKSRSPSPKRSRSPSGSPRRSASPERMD

Row | Target | log2 fold change (IRAK-1-4 Inhibitor I) | log2 fold change (ibrutinib) | log2 fold change [1] | log2 fold change (ralimetinib) | log2 fold change [2] | log2 fold change [3] | log2 fold change [4] | log2 fold change (pinometostat) | log2 fold change [5] | log2 fold change [6]
1 | SPTBN4 (UniProt Q9H254) | -0.008 | 0.1 | -0.06 | -0.032 | -0.025 | -0.671 (active) | -0.07 | -0.007 | 0.024 | -0.016
2 | TELO2 (UniProt Q9Y4R8) | -0.126 | -0.044 | 0.008 | 0.103 | 0 | -0.375 | 0.049 | 0.204 | -0.015 | 0.125
3 | SPART (UniProt Q8N0X7) | 0.008 | -0.033 | -0.084 | 0.02 | -0.058 | -0.056 | -0.011 | 0.034 | -0.04 | 0.128
4 | SUMO1 (UniProt P63165) | -0.079 | -0.007 | -0.077 | 0.053 | 0.139 | -0.065 | 0.01 | 0.022 | 0.042 | -0.125
5 | TGFBI (UniProt Q15582) | 0.026 | 0.149 | 0.045 | -0.099 | 0.244 | -0.044 | 0.05 | -0.092 | 0.115 | -0.039
6 | TARS2 (UniProt Q9BW92) | -0.076 | -0.043 | 0.009 | -0.029 | -0.078 | -0.219 (active) | 0.069 | -0.022 | 0.036 | 0.054
7 | SYNE1 (UniProt Q8NF91) | 0.062 | -0.015 | -0.398 | 0.127 | -0.212 | 0.097 | 0.064 | 0.002 | -0.031 | 0.075
8 | SLC44A2 isoform 2 (UniProt Q8IWA5) | 0.092 | 0.055 | 0.034 | -0.128 | -0.006 | 0.296 (active) | -0.047 | 0.056 | -0.078 | 0.034
9 | TAOK3 (UniProt Q9H2K8) | 0.007 | 0.002 | -0.48 (active) | 0.009 | -0.011 | 0.007 | 0.033 | 0.012 | 0.003 | 0.035
10 | TBC1D10B (UniProt Q4KMP7) | -0.001 | 0.025 | -0.342 (active) | 0.009 | -0.006 | -0.027 | 0.021 | 0.063 | -0.015 | 0.057
11 | SNX6 (UniProt Q9UNH7) | 0.012 | 0.035 | -0.233 | -0.035 | -0.249 | -0.234 | 0.013 | 0.048 | 0.026 | -0.013
12 | SSR4 (UniProt P51571) | 0.003 | 0.032 | -0.033 | 0.049 | -0.034 | -0.03 | 0.032 | -0.028 | -0.015 | 0.09
13 | TBC1D9B (UniProt Q66K14) | 0.038 | 0.079 | -0.075 | 0.071 | 0.103 | -0.133 | 0.032 | 0.051 | 0.02 | -0.042
14 | THRAP3 (UniProt Q9Y2W1) | -0.116 | 0.01 | -0.581 (active) | -0.026 | -0.032 | -0.12 | 0.075 | 0.057 | 0.066 | -0.018
15 | TIAL1 isoform 2 (UniProt Q01085) | 0.044 | 0.011 | -0.035 | -0.05 | 0.001 | 0.106 | 0.019 | -0.039 | -0.02 | 0.238 (active)
16 | TFB2M (UniProt Q9H5Q4) | 0.037 | -0.029 | -0.013 | -0.085 | -0.136 | -0.08 | 0.02 | 0.012 | -0.03 | 0.005
17 | SLC25A42 (UniProt Q86VD7) | 0.034 | 0.045 | -0.002 | 0.041 | 0.015 | 0.014 | -0.037 | -0.027 | -0.045 | 0.077
18 | ST3GAL2 (UniProt Q16842) | -0.183 | -0.105 | -0.115 | -0.009 | 0.119 | -0.12 | 0.066 | -0.031 | -0.037 | 0.046
19 | TCOF1 isoform 4 (UniProt Q13428) | -0.009 | -0.034 | -0.13 | 0.028 | 0.023 | -0.042 | -0.083 | 0.024 | 0.015 | -0.664 (active)
20 | STX7 (UniProt O15400) | -0.01 | 0.024 | 0.011 | -0.039 | 0.012 | -0.087 | -0.009 | -0.109 | 0 | 0.017
21 | SURF1 (UniProt Q15526) | 0.021 | -0.028 | 0.051 | -0.04 | 0.036 | -0.172 | 0.028 | -0.044 | 0.022 | 0.098
22 | TM9SF2 (UniProt Q99805) | 0.06 | 0.01 | -0.04 | -0.049 | 0.021 | -0.436 (active) | -0.012 | -0.003 | 0.008 | 0.027
23 | SLC29A3 (UniProt Q9BZD2) | 0.01 | 0.064 | 0.04 | -0.025 | 0.088 | -0.283 | 0.011 | 0.02 | -0.046 | -0.148
24 | SUN2 (UniProt Q9UH99) | -0.04 | 0.056 | -0.044 | 0.072 | -0.119 | -0.211 (active) | 0.041 | 0.027 | 0.043 | -0.117
25 | TJP2 isoform 7 (UniProt Q9UDY2) | 0.004 | -0.004 | -0.437 (active) | 0.032 | -0.061 | -0.107 | 0.068 | 0.003 | 0.017 | 0.05
26 | TFR2 (UniProt Q9UP52) | 0.018 | 0.008 | -0.011 | -0.018 | 0.037 | -0.146 | 0.02 | 0.02 | 0.02 | -0.128
27 | SRSF7 (UniProt Q16629) | -0.112 | 0.128 | -0.288 | 0.098 | 0.24 | 0.032 | 0.084 | 0.128 | 0.053 | -0.266
